Data published in the supplement of paper PMC12494721.
Counter-ions that a name gives are not always drawn.

What was measured:
Conditions in all cases: incubation time: 27 h, anaerobic, 37 °C;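 for the amine columns active = adjusted P below 0.05 in both replicates with a change the same way and a mean fold change under 0.8 or over 1.25; inactive = the rest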
[1] = system: Clostridium sporogenes DSM 1664; experiment: growth (OD595) fold change vs plate DMSO controls (fold change (ratio)); higher = more growth
How it was run: (§1)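 Anaerobic mGAM cultures in 96-well plates were grown for 27 h at 37 °C, and absorbance was then read at 595 nm. After blank and compound background correction with 20 µM compound solutions in water, a calibration factor of 5 gave OD. Growth is the fold change relative to the median of each plate's DMSO controls. Values are means of 2 biological replicates, with fold changes above 1.5 set to NA.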

[2] = system: Escherichia coli IAI1; experiment: as above
How it was run: as §1

[3] = system: Klebsiella aerogenes DSM 30053; experiment: as above
How it was run: as §1

[4] = system: Ruminococcus gnavus DSM 108212; experiment: as above
How it was run: as §1

[5] = system: Klebsiella aerogenes DSM 30053; experiment: fold change of Histamine concentration vs plate DMSO controls (fold change (ratio)); higher = more amine produced, active = hit call of the paper (significant change in both replicates, either direction)
How it was run: (§2)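 Anaerobic mGAM cultures of four gut bacterial strains were grown at 37 °C for 27 h in 80 µL wells, starting at OD 0.1 before 1:1 dilution. Compounds were at 20 µM final (sweeteners 50 µM). Whole cultures were extracted with cold acetonitrile/methanol containing 0.1% formic acid and centrifuged. Amines were quantified by LC–triple-quadrupole MS (dynamic MRM) against external calibration curves and drift-corrected within batch. Each value is the fold change versus plate DMSO controls, averaged over 2 biological replicates.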

[6] = system: Clostridium sporogenes DSM 1664; experiment: fold change of Tryptamine concentration vs plate DMSO controls (fold change (ratio)); higher = more amine produced, active = hit call of the paper (significant change in both replicates, either direction)
How it was run: as §2

[7] = system: Ruminococcus gnavus DSM 108212; experiment: as above
How it was run: as §2

[8] = system: Escherichia coli IAI1; experiment: fold change of Putrescine concentration vs plate DMSO controls (fold change (ratio)); higher = more amine produced, active = hit call of the paper (significant change in both replicates, either direction)
How it was run: as §2

[9] = system: Klebsiella aerogenes DSM 30053; experiment: as above
How it was run: as §2

[10] = system: Escherichia coli IAI1; experiment: fold change of Cadaverine concentration vs plate DMSO controls (fold change (ratio)); higher = more amine produced, active = hit call of the paper (significant change in both replicates, either direction)
How it was run: as §2

[11] = system: Klebsiella aerogenes DSM 30053; experiment: as above
How it was run: as §2

[12] = system: Ruminococcus gnavus DSM 108212; experiment: fold change of 2-Phenylethylamine concentration vs plate DMSO controls (fold change (ratio)); higher = more amine produced, active = hit call of the paper (significant change in both replicates, either direction)
How it was run: as §2

Compound	growth [1]	growth [2]	growth [3]	growth [4]	fold change of Histamine concentration [5]	fold change of Tryptamine concentration [6]	fold change of Tryptamine concentration [7]	fold change of Putrescine concentration [8]	fold change of Putrescine concentration [9]	fold change of Cadaverine concentration [10]	fold change of Cadaverine concentration [11]	fold change of 2-Phenylethylamine concentration [12]
O=C(Oc1ccccc1)c1ccccc1O [Phenyl salicylate] (20 µM)	1.08	0.961	0.971	1.04	1.09 (inactive)	1.12 (inactive)	1.08 (inactive)	1.03 (inactive)	0.942 (inactive)	0.916 (inactive)	1 (inactive)	1.13 (inactive)
CC(C)c1nc(CN(C)C(=O)N[C@H](C(=O)N[C@@H](Cc2ccccc2)C[C@H](O)[C@H](Cc2ccccc2)NC(=O)OCc2cncs2)C(C)C)cs1 [Ritonavir] (20 µM)	1.01	0.962	0.987	0.983	1.08 (inactive)	0.822 (inactive)	0.942 (inactive)	0.943 (inactive)	1.01 (inactive)	0.99 (inactive)	0.985 (inactive)	0.939 (inactive)
NC[C@H]1O[C@H](O[C@H]2[C@H](O)[C@@H](O[C@H]3O[C@H](CO)[C@@H](O)[C@H](N)[C@H]3O)[C@H](N)C[C@@H]2N)[C@H](N)C[C@@H]1O [Tobramycin] (20 µM)	1.09	0.95	0.772	0.73	0.65 (active)	1.13 (inactive)	0.946 (inactive)	0.911 (inactive)	0.922 (inactive)	0.889 (inactive)	0.978 (inactive)	0.941 (inactive)
C[N+](C)(CCOc1ccccc1)Cc1ccccc1.O=C([O-])c1cc2ccccc2cc1O [Bephenium hydroxynaphthoate] (20 µM)	0.816	0.99	0.976	0.995	1.04 (inactive)	1.16 (inactive)	1.04 (inactive)	0.854 (inactive)	0.99 (inactive)	1.51 (active)	0.992 (inactive)	1.06 (inactive)
CC(C(=O)O)c1ccc(C(=O)c2cccs2)cc1 (stereo not drawn) [Suprofen] (20 µM)	1.08	0.983	0.986	0.974	1.03 (inactive)	1.04 (inactive)	1.09 (inactive)	0.954 (inactive)	0.995 (inactive)	1.01 (inactive)	0.986 (inactive)	1.08 (inactive)
COC(=O)[C@H]1[C@H]2C[C@@H]3c4[nH]c5cc(OC)ccc5c4CCN3C[C@H]2C[C@@H](OC(=O)c2cc(OC)c(OC)c(OC)c2)[C@@H]1OC [Reserpine] (20 µM)	1.21	0.987	1.02	1.01	0.943 (inactive)	1.07 (inactive)	1.04 (inactive)	0.935 (inactive)	0.983 (inactive)	0.966 (inactive)	1.01 (inactive)	1.07 (inactive)
CN(C)CCOc1ccc(/C(=C(/CCCl)c2ccccc2)c2ccccc2)cc1 [Toremifene] (20 µM)	1.18	1.1	1.15	0.943	0.943 (inactive)	1.02 (inactive)	0.647 (active)	0.998 (inactive)	0.975 (inactive)	0.98 (inactive)	1.04 (inactive)	0.871 (inactive)
CC1(C)S[C@@H]2[C@H](NC(=O)[C@H](N)c3ccccc3)C(=O)N2[C@H]1C(=O)O [Ampicillin trihydrate] (20 µM)	0	0.431	0.91	0	0.914 (inactive)	0.01 (active)	0.0662 (active)	2.31 (active)	1.03 (inactive)	2.29 (active)	1.06 (inactive)	0.0431 (active)
Cn1cnc([N+](=O)[O-])c1Sc1ncnc2[nH]cnc12 [Azathioprine] (20 µM)	1.11	1.03	0.993	1.49	0.991 (inactive)	1.04 (inactive)	0.965 (inactive)	0.977 (inactive)	0.99 (inactive)	0.974 (inactive)	0.992 (inactive)	0.984 (inactive)
CC(=O)Oc1ccc(C(c2ccc(OC(C)=O)cc2)c2ccccn2)cc1 [Bisacodyl] (20 µM)	0.976	0.978	0.993	0.731	1.06 (inactive)	0.942 (inactive)	0.988 (inactive)	0.967 (inactive)	1.02 (inactive)	1 (inactive)	0.998 (inactive)	0.954 (inactive)
CC[C@@H]1C(=O)OC[C@@H]1Cc1cncn1C [Pilocarpine nitrate] (20 µM)	1.03	1	0.987	0.556	0.95 (inactive)	0.955 (inactive)	1.01 (inactive)	1.02 (inactive)	1.01 (inactive)	1.04 (inactive)	0.993 (inactive)	0.965 (inactive)
Cc1c(NC(=O)c2cccnc2)c(=O)n(-c2ccccc2)n1C [Nifenazone] (20 µM)	0.595	0.988	1.03	0.857	0.926 (inactive)	0.135 (active)	1.02 (inactive)	0.723 (active)	0.978 (inactive)	0.865 (inactive)	1 (inactive)	1.03 (inactive)
C=C1C[C@@]23CC[C@H]4[C@@](C)(CCC[C@@]4(C)C(=O)O[C@@H]4O[C@H](CO)[C@@H](O)[C@H](O)[C@H]4O)[C@@H]2CC[C@]1(O[C@@H]1O[C@H](CO)[C@@H](O)[C@H](O)[C@H]1O)C3 [Rubusoside] (50 µM)	1.1	1	0.969	1.01	1.01 (inactive)	1 (inactive)	0.989 (inactive)	1.05 (inactive)	1.01 (inactive)	1.02 (inactive)	0.991 (inactive)	0.981 (inactive)
CCCCN(CCCC)CCCOC(=O)c1ccc(N)cc1 [Butacaine] (20 µM)	1.11	1.03	1.02	1	1.03 (inactive)	0.973 (inactive)	0.951 (inactive)	0.955 (inactive)	1.01 (inactive)	1.02 (inactive)	1 (inactive)	0.913 (inactive)
N=C(N)NC(=N)NCCc1ccccc1 [Phenformin hydrochloride] (20 µM)	0.958	1.01	1.07	0.756	1 (inactive)	1.03 (inactive)	1.03 (inactive)	0.964 (inactive)	1 (inactive)	1.07 (inactive)	1.01 (inactive)	1.05 (inactive)
NC[C@H]1CC[C@H](C(=O)O)CC1 [Tranexamic acid] (20 µM)	1.06	1.02	1	1.14	0.965 (inactive)	1.03 (inactive)	0.85 (inactive)	0.977 (inactive)	1.01 (inactive)	1.01 (inactive)	1.01 (inactive)	0.849 (inactive)
Cn1c(=O)c2c(ncn2CC(=O)O)n(C)c1=O [Acefylline] (20 µM)	0.895	0.94	1.02	1.06	0.964 (inactive)	0.971 (inactive)	0.936 (inactive)	0.93 (inactive)	0.995 (inactive)	1.01 (inactive)	0.999 (inactive)	0.886 (inactive)
CN[C@@H]1[C@@H](O)[C@@H](O[C@@H]2[C@@H](O)[C@H](O[C@H]3OC(CN)=CC[C@H]3N)[C@@H](N)C[C@H]2N)OC[C@]1(C)O [Sisomicin sulfate] (20 µM)	0.97	0.99	0.992	0.942	0.971 (inactive)	0.984 (inactive)	1.02 (inactive)	1 (inactive)	0.998 (inactive)	0.996 (inactive)	1 (inactive)	1.04 (inactive)
CC(C)NCC(O)COc1cccc2[nH]c3ccccc3c12 (stereo not drawn) [Carazolol] (20 µM)	0.738	1	0.956	1.12	1.06 (inactive)	0.732 (inactive)	1.07 (inactive)	0.922 (inactive)	0.966 (inactive)	0.889 (inactive)	0.992 (inactive)	1.14 (inactive)
Cc1nc(=O)c2cc(CN(C)c3ccc(C(=O)N[C@@H](CCC(=O)O)C(=O)O)s3)ccc2[nH]1 [Raltitrexed] (20 µM)	1.11	1	1.02	1.21	1 (inactive)	1.17 (inactive)	1.06 (inactive)	0.924 (inactive)	0.968 (inactive)	0.943 (inactive)	1.05 (inactive)	1.06 (inactive)
CN1CCN(C2=Nc3cc(Cl)ccc3Nc3ccccc32)CC1 [Clozapine] (20 µM)	1.01	0.997	0.984	0.688	1.01 (inactive)	1.02 (inactive)	0.947 (inactive)	1.02 (inactive)	0.989 (inactive)	0.889 (inactive)	1 (inactive)	0.92 (inactive)
CCCSS/C(CCO)=C(/C)N(C=O)Cc1cnc(C)nc1N [Prosultiamine] (20 µM)	0.945	1.01	0.993	0.919	0.951 (inactive)	1.09 (inactive)	1.09 (inactive)	0.949 (inactive)	0.98 (inactive)	0.958 (inactive)	0.984 (inactive)	1.16 (inactive)
O=C(CCNNC(=O)c1ccncc1)NCc1ccccc1 [Nialamide] (20 µM)	0.952	0.991	1.02	0.89	1.03 (inactive)	1.01 (inactive)	1 (inactive)	0.997 (inactive)	1 (inactive)	1.03 (inactive)	0.998 (inactive)	1.01 (inactive)
CC[N+](CC)(CC)CCOc1cccc(OCC[N+](CC)(CC)CC)c1OCC[N+](CC)(CC)CC [Gallamine triethiodide] (20 µM)	1.09	1.02	1.05	0.905	0.862 (inactive)	1.12 (inactive)	1.09 (inactive)	1.06 (inactive)	0.945 (inactive)	0.947 (inactive)	1.04 (inactive)	1.06 (inactive)
